Screens from PubChem BioAssay.
PrP 5UTR inh = suppresses PrP 5' UTR mRNA reporter expression | inhibition, % (no concentration beside the values) | 340,000 tested, 0.35% active | cell-based PrP 5' UTR mRNA reporter, plate reader; in the data active = inhibition above about 52%; note: 0 = median of the neutral control wells
PrPC TRFRET = reduces human prion protein on the cell surface; inhibition, % at 13.8 µM; cell surface PrPC, TR-FRET read-out; P04156; 370,000 tested, 0.43% active; in the data active = inhibition above about 24%; note: 0% = median of the test wells and 100% = reference compound wells
PfHsp40 rescue = rescue of PfHsp40-mediated yeast toxicity; growth rescue, % at 12.5 µM; 340,000 tested, 0.68% active; AID 504582; S. cerevisiae expressing PfHsp40, growth rescue, ATP luminescence; in the data active = growth rescue above about 28%, passing the limit was not always enough;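 note: yeast W303a lacking pdr1 and pdr3 grown in galactose medium; growth measured after three days at 30 °C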
MazF activator = activators of E. coli MazEF toxin-antitoxin RNase; activation, % at 20 µM; FAM/BHQ RNA-DNA oligo cleavage fluorescence, 5 h; P0AE70; 350,000 tested, 0.32% active; in the data active = activation above about 50%
Target sequence (P0AE70 whole entry, looked up): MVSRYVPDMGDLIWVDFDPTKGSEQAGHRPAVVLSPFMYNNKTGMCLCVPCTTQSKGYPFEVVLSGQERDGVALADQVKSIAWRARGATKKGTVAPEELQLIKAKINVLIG
DUSP3 inh = DUSP3 (human) phosphatase inhibition | P51452 | recombinant VHR phosphatase, pNPP absorbance | inhibition, % at 13.3 µM | 290,000 tested, 0.52% active | AID 1654; in the data active = inhibition above about 50%
Target sequence (P51452 whole entry, looked up): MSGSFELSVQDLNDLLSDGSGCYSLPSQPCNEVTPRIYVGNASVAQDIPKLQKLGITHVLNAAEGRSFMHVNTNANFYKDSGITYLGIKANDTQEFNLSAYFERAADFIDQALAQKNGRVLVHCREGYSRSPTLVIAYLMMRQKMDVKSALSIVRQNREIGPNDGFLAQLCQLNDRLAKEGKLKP
BJeLR viability = BJeLR cell viability loss; BJeLR (HRASV12) viability, CellTiter-Glo ATP luminescence, 48 h; inhibition, % (no concentration beside the values); 300,000 tested, 0.17% active; in the data active = inhibition above about 50%
* marks the source's active call; other numbers are inactive results. Most compounds without a hit are left out; they make up all but 2.1% or so of the library.

O=C(/C=C/[C@H]1O[C@@H](n2cnc3c(NC(=O)c4ccccc4)ncnc32)[C@H](O)[C@@H]1O)NCCCc1ccccc1 was read as PrPC TRFRET -1.
CCN(CC)CCNCc1nc2ccccc2c(=O)n1-c1ccc(F)cc1 was read as PrP 5UTR inh -15, PrPC TRFRET 6, PfHsp40 rescue 0, MazF activator 16, DUSP3 inh 5 and BJeLR viability -4.
For C[C@@H]1CN([C@H](C)CO)C(=O)CCCn2nncc2CO[C@@H]1CN(C)C(=O)CCC(F)(F)F the results were PrPC TRFRET -4 and MazF activator 3.
For COc1ccc(S(=O)(=O)N2CCc3ccccc3C2)cc1 the results were PrP 5UTR inh -3, PrPC TRFRET 5, PfHsp40 rescue -2, MazF activator 5, DUSP3 inh 51* and BJeLR viability -20.
For Cc1ccc(C(=O)OCc2nnc(-c3ccc(Br)cc3)o2)cc1 the results were PrP 5UTR inh -16, PrPC TRFRET -6, PfHsp40 rescue 27*, MazF activator -6, DUSP3 inh 8 and BJeLR viability 2.
COc1cccc(C(=O)C2CCCN(C(=O)c3ccccc3Cl)C2)c1 (stereo not drawn) was read as PrP 5UTR inh 0, PrPC TRFRET -3, PfHsp40 rescue 0, MazF activator 5, DUSP3 inh 35 and BJeLR viability 2.
O=C1c2ccccc2N(Cc2ccc(Cl)cc2)C2=NCCN12 was read as PrP 5UTR inh -21, PrPC TRFRET 9, PfHsp40 rescue 0, MazF activator 146*, DUSP3 inh 5 and BJeLR viability -12.
`COc1cc(-c2c(C(=O)c3ccccc3)[nH]c(N)c2C(N)=O)ccc1O` gave PrPC TRFRET -12.
O=C(CNC(=O)c1ccccc1Br)NCC(c1ccco1)N1CCCCC1 (stereo not drawn) was read as PrP 5UTR inh -10, PrPC TRFRET 5, PfHsp40 rescue 0 and MazF activator 5.
Screening CCCCCC(=O)Nc1cc(S(=O)(=O)O)cc2cc(S(=O)(=O)O)cc(O)c12 returned PrP 5UTR inh -22, PrPC TRFRET 0, PfHsp40 rescue 8 and MazF activator -4.
Screening COc1ccccc1-n1cc(C(=O)NCC(=O)N2CCN(c3ccccc3)CC2)c2ccccc2c1=O returned PrP 5UTR inh -8, PrPC TRFRET 0, PfHsp40 rescue 0, MazF activator 3, DUSP3 inh 51* and BJeLR viability -1.
For COc1ccc(O)c(C2=Nc3ccccc3N=C(c3ccco3)C2)c1 the results were PrP 5UTR inh -8, PrPC TRFRET 0, PfHsp40 rescue -1, MazF activator 20, DUSP3 inh -15 and BJeLR viability 0.
`CCCCn1c(O)c(/C=C/C=C/C=Nc2ccccc2)sc1=S` gave PrP 5UTR inh -16, PrPC TRFRET 5, PfHsp40 rescue 42*, MazF activator 13, DUSP3 inh 4 and BJeLR viability 39.
`CCOc1ncccc1C(=O)NNC(=O)c1csc(N2CCOCC2)n1` gave PrP 5UTR inh -8, PrPC TRFRET -3, PfHsp40 rescue 0, MazF activator 4 and BJeLR viability 0.
Screening Nc1nc(F)nc2c1ncn2[C@@H]1O[C@H](CO)[C@@H](O)[C@@H]1O returned PrP 5UTR inh -33, PrPC TRFRET 2, PfHsp40 rescue -1, MazF activator -2, DUSP3 inh -26 and BJeLR viability 11.
Screening O=S(=O)(c1ccc(Cl)cc1)c1snnc1-c1ccccc1 returned PrP 5UTR inh -58, PrPC TRFRET 7, PfHsp40 rescue 3, MazF activator -7, DUSP3 inh 8 and BJeLR viability 96*.
Screening O=C1c2ccccc2NC(c2cccc([N+](=O)[O-])c2)N1O (stereo not drawn) returned PrP 5UTR inh -12, PrPC TRFRET 0, PfHsp40 rescue 3, MazF activator 14, DUSP3 inh 32 and BJeLR viability 3.
For O=C(NC(=S)N(CCc1ccccc1)CCc1ccccc1)c1ccco1 the results were PrP 5UTR inh 3, PrPC TRFRET 3, PfHsp40 rescue 187*, MazF activator 6, DUSP3 inh 26 and BJeLR viability 6.
`CC(=O)c1cccc(N(C(=O)c2ccco2)C(C(=O)NC2CCCCC2)c2ccc(C)o2)c1` (stereo not drawn) gave PrP 5UTR inh -15, PrPC TRFRET -3, PfHsp40 rescue 1, MazF activator 6, DUSP3 inh 1 and BJeLR viability -14.
For O=C(Cn1c(SCC(=O)N2CCCc3ccccc32)nc2ccccc21)N1CCCC1 the results were PrP 5UTR inh -24, PfHsp40 rescue 0, MazF activator 4, DUSP3 inh 53* and BJeLR viability 3.
CC(C)COC(=O)N1CCCCC1c1cc(C(=O)NCc2ccc(F)cc2)no1 (stereo not drawn) was read as PrPC TRFRET 3.
`O=C(NC1CC2CCCC(C1)N2Cc1ccccc1)c1cccc(Cl)c1` (stereo not drawn) gave PrP 5UTR inh -22, PrPC TRFRET -4, PfHsp40 rescue 1, MazF activator 6, DUSP3 inh 8 and BJeLR viability -4.
`CCOC(=O)c1c2c(n(C)c1COC)C(=O)C(=O)c1ccc(Br)cc1-2` gave BJeLR viability 69*.
For COc1cc(OC)cc(N2C(=O)CC(N3CCC(C(=O)N4CCCCC4)CC3)C2=O)c1 (stereo not drawn) the results were PrP 5UTR inh -3, PrPC TRFRET -5, PfHsp40 rescue 67*, MazF activator 3, DUSP3 inh -4 and BJeLR viability 0.
`CC(C)C(C(=O)NCc1ccccc1)N(C)Cc1ccc(Cl)c(Cl)c1` (stereo not drawn) gave PrPC TRFRET 2.
Screening COc1ccc(S(=O)(=O)Nc2ccc3c(c2)C(=O)N([C@H](C)CO)C[C@H](C)[C@@H](CN(C)S(=O)(=O)c2cccs2)O3)cc1 returned PrP 5UTR inh 7, PrPC TRFRET -5, PfHsp40 rescue 2 and MazF activator 54*.
For O=C1N=C(N2CCOCC2)S/C1=C/c1ccc(-c2ccccc2Cl)o1 the results were PrP 5UTR inh -17, PrPC TRFRET -12, PfHsp40 rescue 0, MazF activator 107*, DUSP3 inh 0 and BJeLR viability -5.
`CC1=C(C)/C(=N\OS(=O)(=O)c2ccc(C)cc2)C=CC1=O` gave PrP 5UTR inh -22, PrPC TRFRET 1, PfHsp40 rescue 424*, MazF activator 1 and DUSP3 inh -2.
Screening Cc1nnc(SCC(=O)NC2CCCc3c2cnn3-c2ccccc2F)o1 (stereo not drawn) returned PrP 5UTR inh -7, PrPC TRFRET 2, PfHsp40 rescue 1, MazF activator -1, DUSP3 inh 6 and BJeLR viability 2.
